Results published in PubChem BioAssay (NCI).
This is part of a sample that, as a whole, favours compounds with a hit. Of some 83,000 tested, about 20% had one in any assay.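 Negative percent growth values reflect cell death: -40 means 40% of the cells present at the start died, and -100 means all died.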 Unmarked numbers belong to inactive results. Calls of active or inactive are those of the source. Rule for the calls: active = growth percent below 10; inactive = the rest.

Tested on: HL-60(TB) leukemia
Assay: NCI-60 one-dose screen, 48 h (100 = growth as untreated, 0 = no growth, -100 = all killed)
Conditions: 10 µM unless noted

| Structure (SMILES) | growth |
| --- | --- |
| CCCCn1sc(=O)n(Cc2ccc(CNC(=O)OCc3ccc4c(Br)cc(Br)c(O)c4n3)cc2)c1=O | -60.6% (active) |
| CC(=O)c1ccc2c(c1)C1C=CCC1[C@H](c1cc3c(cc1Br)OCO3)N2 (stereo not given in full) | -45.3% (active) |
| CCN(CC)CCSC(=O)C(O)(c1ccccc1)C1CCCC1 (stereo not given) | 94% |
| COc1ccc(NC(=S)NNc2ccc(-c3ccc(OC)c(OC)c3)nn2)cc1 | 98.9% |
| COc1ccc2nc3ccccc3c(NCc3ccc(C)cc3)c2c1 | 0.0372% (active) |
| O=C(Nc1ccccc1C(F)(F)F)C1=NCCCCN1 | 99.8% |
| N#CCCOc1ccccc1 | 88.7% |
| COc1ccc(C2C3=C(COC3=O)N(CCO)c3cc4c(cc32)OCO4)cc1OC (stereo not given) | 65.7% |
| COc1ccc2sc3c(NCCCNCCO)nc4ccccc4c3c(=O)c2c1 | 36.5% |
| COc1ccc(/C=C/C(=O)c2ccc([N+](=O)[O-])cc2)cc1 | 82% |
| COc1ccc(-c2nc3c(ncc4ccc(=O)[nH]c43)s2)cc1 | 80.1% |
| C#CCOc1ccc2ncnc(Nc3cccc(NC(=O)CCl)c3)c2c1 | 63.7% |
| C[C@]12O[C@H](C[C@]1(O)CO)n1c3ccccc3c3c4c(c5c6ccccc6n2c5c31)CNC4=O | -32.7% (active) |
| COc1cc2nc(Nc3cccc(F)c3)nc(Nc3cc(C)[nH]n3)c2cc1OC | -54% [20 µM] (active) |
| COc1cc(CNC(=O)CCCC/C=C/C(C)C)ccc1OCc1cn(-c2cccc([N+](=O)[O-])c2)nn1 | 109% |
| CC[n+]1ccc(Nc2ccc(NC(=O)c3ccc(Nc4cc[n+](CC)c5ccc([N+](=O)[O-])cc45)cc3)cc2)cc1 | 66.9% |
| CCN1C(=O)N(CC)C2C1NN=c1s/c(=C\c3cc4ccccc4[nH]3)c(=O)n12 (stereo not given) | -62% (active) |
| Cc1nc([P+](c2ccccc2)(c2ccccc2)c2ccccc2)c(N2CCCCC2)o1 | -2.68% (active) |
| O=C(N/N=C\c1ccccc1O)C1CC1 | 101% |
| CCCCNC(=O)NS(=O)(=O)Cc1ccccc1 | 88.1% |

| Structure (SMILES) | growth |
| --- | --- |
| O=[N+]([O-])c1ccc(NC(c2ccccc2)c2ccc3cccnc3c2O)cc1 (stereo not given) | -9.64% (active) |
| CCN(CC)CCN(CCN(CC)CC)c1ccccc1 | 87.9% |
| COc1ncnc2c(-c3ccccc3)cn(COCc3ccccc3)c12 | 53.1% |
| COc1ccc(/C=C(/C(=O)N2CCNCC2)c2cc(OC)c(OC)c(OC)c2)cc1O | -37.7% (active) |
| CCN1C(=O)N(CC)C2Nn3c(s/c(=C4\C(=O)N(CC(C)C)c5ccccc54)c3=O)=NC21 (stereo not given) | 18.9% |
| O=[N+]([O-])c1cc2c(ccc3occc32)o1 | 5.05% (active) |
| c1cnc2n[nH]c(Nc3ncnc4c3sc3ncccc34)c2c1 | 96.8% |
| COc1cc(/C=C/C(=O)c2c(C)oc3nc[nH]c(=O)c23)ccc1O | 117% |
| O=CN1N=C(c2ccc(F)cc2)CC1c1cccc(Nc2ccnc3cc(C(F)(F)F)ccc23)c1 (stereo not given) | 8.69% (active) |
| OCCN1CCN(CC/C=C2/c3ccccc3Sc3ccc(C(F)(F)F)cc32)CC1 | 73.1% |
| O=C1Nc2ccccc2/C1=C/c1cn(CCCn2c3ccccc3c(=O)c3ccccc32)c2ccccc12 | 84% |
| COc1ccc(-c2nc3ncccn3c2-c2nnc(-c3ccsc3C)o2)cc1 | 92.5% |
| C#CCNC(=O)[C@H](CC)[C@H]1CC[C@H](C)[C@H]([C@@H](C)[C@H](O)[C@H](C)C(=O)[C@H](CC)C2O[C@]3(C=CC(=O)[C@]4(CC[C@@](C)([C@H]5CC[C@](O)(CC)[C@H](C)O5)O4)O3)[C@H](C)C[C@@H]2C)O1 (stereo not given in full) | 1.79% (active) |
| Cc1ccc(C(=O)/C=C/c2ccccc2)s1 | 97.1% |
| O=C(Nc1cccc([N+](=O)[O-])c1)c1cc2ccccc2cc1O | -54.1% (active) |
| CN(C)S(=O)(=O)Oc1ccc(-c2sc3cc(OS(=O)(=O)N(C)C)ccc3c2C(=O)c2ccc(OCCN3CCCCC3)cc2)cc1 | 53.2% |
| CCC(=O)OC1CCC2C3CCC(=O)OC3C(C)(CCC(=O)O)CC12C (stereo not given) | -23.2% (active) |
| O=C(N/N=C/c1cc2ccccc2c2ccccc12)c1cc(O)c(O)c(O)c1 | 39.9% |
| CCNc1nc(C(F)(F)F)nc2c1sc(=S)n2-c1ccccc1 | 98.9% |
| COc1cc(OC)cc(C(=O)Nc2cnc(Nc3ccc(N4CCOCC4)nc3)nc2Oc2ccc(C(F)(F)F)cc2)c1 | 94.7% |
